Data on 56 compounds can be found in PubChem BioAssay AID540253 (National Center for Advancing Translational Sciences (NCATS), 2011).

Out of some 340,000 compounds screened, about 240 (0.071%) were called active. Entries that show only a call come without a potency. The call rests on the fitted dose curve. The full list was thinned out, with actives kept by preference.
Potency means the concentration at half of the fitted maximal effect.

The target in the assay is Snurportin-1 (Homo sapiens) + GTP-binding nuclear protein Ran (Homo sapiens) + Importin subunit beta-1 (Homo sapiens) (UniProt O95149+P62826+Q14974). Kind of assay: qHTS Assay for Inhibitors of RanGTP induced Rango (Ran-regulated importin-beta cargo) - Importin beta complex dissociation. Further: nearly all actives have a fitted effect of over 45% in size. The following applies: Biochemical FRET Rango-importin beta; series mostly up to 46.1 µM. The source says:
NIH Molecular Libraries Probe Production Centers Network [MLPCN] NIH Chemical Genomics Center [NCGC] MLPCN Grant: R03 MH090808-01A1 Assay Submitter (PI): Petr Kalab NCGC Assay Overview: The small GTPase Ran regulates transport of macromolecules between the nucleus and the cytoplasm (nuclear transport) and has important functions in mitotic spindle assembly, nuclear envelope (NE) formation and nuclear pore complex (NPC) assembly. RanGTP gradient is thought to promote spindle assembly by providing a spatial clue to microtubule nucleation and Aurora A activation. Because the localized release and binding of importin alpha cargos relays this spatial clue to SAFs, inhibitors of the Rango - importin beta complex can then be used in further understanding their role in cell cycle specifically in mitosis progression. […] Activation of Aurora A has been linked to different types of cancer and a number of Aurora kinase inhibitors are being developed as potential canter therapeutics; therefore, identified inhibitors of this complex could be developed into potential anti-mitotic probes for cancer treatment. Purified recombinant proteins Rango - importin beta and RanGTP-RCC1 stock premixes were provided by the assay submitter. The assay used a fluorescence resonance energy transfer (FRET) Rango biosensor that contains the IBB of human snurportin 1 flanked by yellow fluorescent protein (EYFP) at the amino terminus and cerulean CFP10 at the carboxy terminus. […] RanGTP binding to the complex (in the presence of RCC1) releases the Rango from the complex. The flexibility of the IBB in the freed Rango allows the donor - acceptor fluorophores to interact, resulting in a high FRET signal. Inhibitors will therefore be identified based on the ability to interfere with the FRET signal increase. DMSO treated and no RanGTP-RCC1 (buffer only) wells were used as negative and positive controls respectively. FRET readings were obtained at two time points. FRET reading prior to importin beta addition (pre-read) were used flag potential compound interference; FRET reading after importin beta addition (post-read) were used to identify inhibitors.
NCGC Assay Protocol Summary: Two and a half uL/well of Rango- importin beta premix solution (0.1 uM Rango, 0.25 uM importin beta, 1x PBS, 1mM DTT, 0.02% Tween-20, 0.1% BSA final concentrations) was dispensed into 1536-well assay plates (Greiner, solid black medium-binding plates) with Aurora Discovery BioRAPTR Flying Reagent Dispenser (FRD; Beckton-Dickenson). Compound solution (23 nL) was transferred to the assay plate using Kalypsys pin tool equipped with a 1536-pin tool and incubated at room temperature for 5 min followed by a FRET pre-read using the PerkinElmer Envision plate reader. Two and a half uL/well of RanGTP-RCC1 premix solution (0.6 uM Ran, 2mM GTP, 0.2 uM RCC1, 1x PBS, 1mM DTT, 0.02% Tween-20, 0.1% BSA final concentrations) were then added and incubated at room temperature giving a final reaction volume of 5uL. After 45min FRET post-read was obtained via the Envision plate reader using the same optics and settings as the pre-read (CFP/YFP optimized dual optical module D450/D505; excitation mirror CFP 430/24 nm; and emission filters CFP 486/10 nm and YFP 530/10 nm).
For the compound `COc1ccc2oc(N)nc2c1`, the Potency entry was “inactive”.

`CN(C)CCNC(=O)c1ccc(Cl)c2cc3ccccc3nc12`: the Potency entry was “inactive”. In the case of `NC(=S)NN=C1CCCC(C(F)(F)F)C1` (stereo unspecified), the Potency result is “inactive”. With `CC(=NNC(=S)N1CCCCCC1)c1ccccn1` the entry was “inactive”; with `CCc1ccc(C(=O)C(C)OC(=O)CN2C(=O)NC3(CCCC3)C2=O)cc1` (stereo unspecified), “inactive”; with `C[n+]1cccc(C(=O)O)c1`, “inactive”. For `COC[C@@H]1NS(=O)(=O)c2ccc(Br)cc2O[C@H]1c1ccccc1`, the Potency result is “inactive”.

Consider `O=C(Cc1ccc([N+](=O)[O-])cc1)NCCc1ccc2c(c1)OCO2`, for which the Potency result is “inactive”. With `COc1ccc(CCNC(=O)c2ccc(NC(=O)CC3SC(N4CCCCC4)=NC3=O)cc2)cc1OC` (stereo unspecified) the entry was “inactive”; with `CSCCC(NC(=O)COc1ccccc1)C(=O)OCc1ccc(Cl)cc1` (stereo unspecified), “inactive”. With `O=C1C(=O)N(c2ccccc2)C(c2ccccc2)C1c1ccccc1` (stereo unspecified) the entry was “inactive”; with `CC(C)Sc1nc(N)nc2c1ncn2C1OC(CO)C(O)C1O` (stereo unspecified), “inactive”. With `CCCCN(C(=O)CSCc1ccc(C)cc1)c1c(N)n(Cc2ccccc2)c(=O)[nH]c1=O`, the Potency entry was “inactive”. The result for `CSc1ncnc2c1ncn2CC(=O)C1CCC2C3CCC4=CC(=O)CCC4(C)C3CCC12C` (stereo unspecified) reads “inactive”; that for `COc1ccccc1C(=O)c1ccccc1C(=O)c1ccccc1`, “inactive”. The result for `O=C(/C=C/c1ccc([N+](=O)[O-])o1)NNC(=O)c1ccc(F)cc1` reads 20.6 µM [inhibitor] (active). On to `Cc1cccc(CC2(O)C(=O)Nc3ccccc32)n1` (stereo unspecified), for which the Potency result is “inactive”. With `Cc1nc(N)nc(Cl)c1CCC1OCCO1`, the Potency result is “inactive”. The result for `CCOc1ccccc1NC(=S)C(=C([O-])c1ccc2c(c1)OCCO2)[n+]1ccc(CC)cc1` reads “inactive”.

For `O=C(NN=Cc1ccccc1O)NN=Cc1ccccc1O`, the Potency result was “inactive”. In the case of `CCCC(O)(c1ccccc1)C(c1ccccc1)c1ccccn1` (stereo unspecified), the Potency result is “inactive”.

Regarding `CC1C(C)N(C(=O)CCl)c2ccccc2N1C(=O)CCl` (stereo unspecified), the Potency result is “inactive”.

As for `Cc1nc(N)nc(SCc2ccc([N+](=O)[O-])cc2)c1N`, the Potency result is “inactive”. Regarding `COC1=NC2=NCCN2C(OC)=N1`, the Potency entry was “inactive”. With `O=C(NCCc1ccccc1)c1c[nH]c2ccc(F)cc2c1=O` the entry was “inactive”; with `O=S1(=O)CCOC[C@H](Cc2ccccc2)N1Cc1ccccc1Br`, “inactive”.

As for `CCC(C)C1(C2CCCC2)NC(=O)NC1=O` (stereo unspecified), the Potency result was “inactive”. With `C[C@@H]1ON(C)[C@H]2C[C@H]3c4cc(N5CCN(C)CC5)ccc4CCN3C(=O)[C@@H]12` the entry was “inactive”; with `CCc1nnc(NC(=O)c2cc(S(=O)(=O)N3CCN(CC)CC3)ccc2Cl)s1`, “inactive”.

For `Cc1ccc(/C=C/C(=O)Nc2ccc([N+](=O)[O-])c(NC(=O)/C=C/c3ccc(C)o3)c2)o1`, the Potency result was “inactive”.

Turning to `Cc1nc2ccccc2nc(=O)c1NNc1ccc([N+](=O)[O-])cc1`, the Potency is 14.6 µM [inconclusive] (active). `Nc1cc2c(cc1Br)-c1ccc(F)cc1C2=O`: the Potency entry was “inactive”.

As to `NC1=NOC(=O)C1C1CCCCC1` (stereo unspecified), the Potency entry is “inactive”. Take `CC(=O)c1cccc(-c2ccc(CN3C(CC(C)C)C(=O)N(Cc4cn(CC5CCCCC5)nn4)CCS3(=O)=O)cc2)c1` (stereo unspecified): the Potency result is “inactive”. Take `CC(=O)OCC(=O)C1(O)CCC2C3CC(C)C4=CC(=O)CCC4(C)C3C(O)CC21C` (stereo unspecified): the Potency result is “inactive”. With `CN(C(=O)c1cccc(NC(=O)Cc2ccc(NC(=O)C3CCCN(C(=O)C4CCCC4)C3)cc2)c1)C1CCC1` (stereo unspecified) the entry was “inactive”. Regarding `CSCCC(NS(=O)(=O)c1ccc(C)cc1)C(=O)N(C)CC(=O)Nc1ccccc1Br` (stereo unspecified), the Potency entry is “inactive”. With `O=C(c1cccc(S(=O)(=O)N2CCCCCC2)c1)N1CCN(Cc2ccccc2)CC1` the entry was “inactive”; with `O=C(NNC(=O)c1ccccc1O)c1ccccc1O`, “inactive”. With `CCCN(C(=O)COC(=O)CNS(=O)(=O)c1ccc(NC(C)=O)cc1)C1CCS(=O)(=O)C1` (stereo unspecified) the entry was “inactive”; with `O=[N+]([O-])c1cccc(C=NN=Cc2ccccc2O)c1`, “inactive”. Consider `Cc1cc(OCCCC(=O)Nc2cc(S(=O)(=O)N3CCOCC3)ccc2N2CCOCC2)ccc1Cl`, for which the Potency entry was “inactive”. As to `O=C(CN1C(=O)/C(=C\c2ccc(C(F)(F)F)cc2)Sc2ccccc21)NCc1ccco1`, the Potency was 11.6 µM [inconclusive] (active). The result for `O=C(NNC(=O)C1CCCC1)c1ccc(F)cc1` reads “inactive”. For the compound `Cc1cccc(NS(=O)(=O)c2ccc([N+](=O)[O-])cc2)n1`, the Potency result was “inactive”. With `O=C(CC1CCCCC1)NCc1ccco1` the entry was “inactive”. The result for `O=C(Cc1ccc(NC(=O)C2CCCN(C(=O)CCc3ccccc3)C2)cc1)Nc1ccc(C(=O)N2CCOCC2)cc1` (stereo unspecified) reads “inactive”. Regarding `Cc1ccc(OCCNC(=O)c2cccc(S(=O)(=O)N3CCN(Cc4ccccc4)CC3)c2)cc1`, the Potency entry was “inactive”. Consider `CN(C(=O)c1cccc(NC(=O)Cc2ccc(NC(=O)C3CCCN(C(=O)C4CC4)C3)cc2)c1)C1CC1` (stereo unspecified), for which the Potency entry is “inactive”. The result for `Cc1onc(-c2c(F)cccc2Cl)c1C(=O)Nc1cccc(S(=O)(=O)N2CCCCC2)c1` reads “inactive”; that for `CCCN(CCC)S(=O)(=O)c1cc2c(cc1Br)CCN2C(=O)CC`, “inactive”.

Regarding `CN(C(=O)c1cccc(NC(=O)Cc2cccc(NC(=O)C3CCCN(C(=O)C4CC4)C3)c2)c1)C1CCC1` (stereo unspecified), the Potency result was “inactive”. The result for `C[C@@H]1NS(=O)(=O)c2cc(Cl)ccc2O[C@@H]1c1ccccc1` reads “inactive”; that for `CC(NC(=O)c1ccccc1)C(=O)OCC(=O)Nc1cccc(S(=O)(=O)N2CCCC2)c1` (stereo unspecified), “inactive”; that for `CN(CCc1ccccc1)C(=O)c1cccc(NC(=O)Cc2cccc(NC(=O)C3CCCN(C(=O)C4CCC4)C3)c2)c1` (stereo unspecified), “inactive”. As for `O=C(Nc1ccccc1)Oc1cccc2cccnc12`, the Potency entry was “inactive”.
